LGR2 inh – blocks bursicon-induced cAMP signaling via Drosophila LGR2; HEK293 LGR2, CRE-luciferase, bursicon-stimulated, 4 h; inhibition, % at 9.99 µM; 380,000 compounds, 0.35% hits;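 active means drop in luminescence signal, shown as inhibition above about 50% in the replicate tests, limit read from the data, passing the limit was not always enough; inconclusive means probably only some replicates passing the limit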;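 further: agonist challenge used bursicon conditioned medium at about half maximal strength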
CF NFkB inh – cystic fibrosis NF-kB activation inhibition; KKLEB NF-kB-GFP reporter, PAF-induced, GFP fluorescence overnight; inhibition, % at 5 µM; 360,000 compounds, 0.86% hits; AID 588850;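 active means at least 50% inhibition at 5 µM, scaled per plate between neutral and stimulator controls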;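 further: PAF is a Pseudomonas aeruginosa culture filtrate used as stimulus; plate controls were PAF-stimulated DMSO wells for no effect and unstimulated DMSO wells for full effect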
TROY signal inh – inhibitors of TROY-dependent NF-kB signaling; inhibition, % at 10 µM; Q293 LMP1-TROYcd NF-kB luciferase reporter, 4 h; 360,000 compounds, 0.98% hits;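 active means compounds whose plate-normalised and pattern-corrected inhibition of the luciferase reporter signal at the single screening dose is 50% or more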
TWEAK Fn14 block – blocks TWEAK-Fn14 interaction in a reporter cell assay; TWEAK-stimulated Fn14 reporter cells, luciferase luminescence, 8 h; inhibition, % at 10 µM; 360,000 compounds, 2% hits; in the data active means inhibition above about 50%
EWS-Fli inh – EWS/Fli transcriptional activity inhibition | AID 651661 | A673 NR0B1-luciferase reporter, viability-normalised | inhibition, % at 12.6 µM | 350,000 compounds, 0.67% hits;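 active means mean inhibition of at least 50% after viability correction, with every replicate also passing that limit; inconclusive means mean reaches 50% but only one of two replicates passes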;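 further: firefly luciferase signal divided by Alamar Blue viability fluorescence both relative to DMSO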
KKLEB tox – counter-screen for CF NF-kB inhibitors: cytotoxicity; 360,000 compounds, 0.36% hits; KKLEB CF airway cells viability, ATPlite luminescence, overnight; active compounds read low; cells stimulated with P. aeruginosa culture filtrate; AID 602141; activity change (cytotoxicity), % at 5 µM;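 active means corrected activity change at or below -50% at 5 µM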
* marks the source's active call; other numbers are inactive results; ? = inconclusive; . = no result shown; ! = a repeat was not active. The list is not random: actives were taken first. Their share in the collection is about 2.6%.

SMILES	LGR2 inh	CF NFkB inh	TROY signal inh	TWEAK Fn14 block	EWS-Fli inh	KKLEB tox
COCC#Cc1ccc2c(c1)O[C@@H](CN(C)C(=O)NC(C)C)[C@H](C)CN([C@H](C)CO)S2(=O)=O	-2	.	.	.	-9	.
COc1ccc2c3c(n(C)c2c1)[C@H](CO)N(C(C)=O)CC31CN(Cc2ccccc2OC)C1	0	.	.	.	-8	.
CC(=O)c1c(C)[nH]c(C(=O)OCC(=O)Nc2ccc(C)cc2[N+](=O)[O-])c1C	1	39	41	63*	.	-7
CCOC(=O)C1=C(C)NC(=O)NC1c1ccc(-c2ccccc2F)o1 (stereo unspecified)	1	3	54*	16	.	1
C[C@H](CO)N1C[C@H](C)[C@H](CN(C)C(=O)c2ccccc2)Oc2ncc(Br)cc2C1=O	2	.	.	.	-2	.
CN=C1S/C(=C\c2cc(C)n(-c3ccccc3F)c2C)C(=O)N1C	35	-18	80*	82*	.	-26
C[C@@H]1CN([C@H](C)CO)C(=O)CCCn2cc(nn2)CO[C@H]1CN(C)Cc1ccc(Oc2ccccc2)cc1	-2	.	.	.	3	.
CCOC(=O)CN1C(=O)SC(CC(=O)Nc2nccs2)C1=O (stereo unspecified)	.	2	.	67*	.	3
COc1ccc2c3c([nH]c2c1)[C@H](CO)N(CC1CC1)CC31CN(C(=O)c2ccccc2F)C1	-20	.	.	.	-1	.
Cc1noc(C)c1NC(=O)Nc1ccc2c(c1)C(=O)N([C@@H](C)CO)C[C@@H](C)[C@@H](CN(C)S(=O)(=O)c1cn(C)cn1)OCCCC[C@@H](C)O2	3	.	.	.	-7	.
CO[C@H]1CN(C)C(=O)c2cc(NC(=O)CC(F)(F)F)ccc2OC[C@H](C)N(S(=O)(=O)c2cn(C)cn2)C[C@H]1C	4	.	.	.	-2	.
O=C(O)c1ccc(N=Nc2c(O)ccc3ncccc23)cc1	30	-28	-16	59*	-63	-8
N#C/C(=C\c1ccc(O)c(O)c1)C(=O)c1ccc(O)c(O)c1	-1	-4	16	63*	25	7
CN(C)CCNC=C(C(=O)Nc1ccc(Cl)cc1Cl)C(=O)Nc1ccc(Cl)cc1Cl	.	32	54*	16	.	-15
COc1cccc(CNC(=O)C[C@H]2C=C[C@H](NC(=O)C3CC3)[C@H](CO)O2)c1	-9	.	.	.	2	.
O=C(/C=C/c1cccc([N+](=O)[O-])c1)Nc1cccc(NC(=O)c2ccco2)c1	32	0	-6	14	-4	-4
CCCn1c(C(C)Nc2nc(-c3ccc(C)cc3)cs2)nc2cc(Cl)c(Cl)cc21 (stereo unspecified)	-15	-22	1	6	6	4
CCOC(=O)/C=c1\s/c(=C\c2ccccc2C)c(=O)n1CC(=O)NCc1ccc2c(c1)OCO2	28	38	14	-1	13	-58*
CC(=O)Nc1ccc(N=Cc2c(O)c(C(=O)Nc3ccccc3)cc3ccccc23)cc1	6	.	.	.	-22	.
O=C(c1ccncc1)N1C[C@H]2[C@@H](c3ccccc31)[C@@H](CO)N2C(=O)Nc1cccc(F)c1	-8	.	.	.	0	.
CCCC(=O)n1nc(-c2ccc(Cl)cc2)nc1SC	.	-6	-35	-27	.	5
CCC(=O)N1CCC2(CC1)CN(C(C)=O)[C@H](CO)c1[nH]c3cc(OC)ccc3c12	6	.	.	.	-21	.
O=C(Nc1nc(-c2ccccc2)cs1)C1CCCN(S(=O)(=O)c2ccccc2)C1 (stereo unspecified)	26	-24	46	88*	.	10
Cc1nn(-c2ccccc2)c(Cl)c1/C=N/NC(=O)c1[nH]ncc1Br	17	26	28	53*	3	-28
COc1ccc(NC(=O)Nc2ccc3c(c2)C(=O)N([C@@H](C)CO)C[C@H](C)[C@@H](CN(C)C(=O)Nc2ccc(F)cc2)OCCCC[C@H](C)O3)cc1	13	.	.	.	5	.
SMILES	LGR2 inh	CF NFkB inh	TROY signal inh	TWEAK Fn14 block	EWS-Fli inh	KKLEB tox
COC(=O)c1ccc2nc(NC(=O)C3CCCCC3)sc2c1	-61	-10	-55	-33	27	-3
COc1ccccc1NC(=O)N(C)C[C@@H]1Oc2ncc(C#CCC(C)C)cc2C(=O)N([C@H](C)CO)C[C@H]1C	-2	.	.	.	6	.
C[C@H](CO)N1C[C@H](C)[C@@H](CN(C)Cc2ccncc2)Oc2ccc(NC(=O)C3CC3)cc2CC1=O	-2	.	.	.	1	.
O=C(Nc1ccc(F)cc1F)c1cncc(Br)c1	13	15	-11	10	-16	-1
CCCOc1ccc(-c2nnc(-c3ccco3)o2)cc1	.	-32	34	72*	.	6
O=C(CCCN1C(=O)/C(=C/c2ccccc2Cl)SC1=S)NNC(=O)c1cccnc1	-7	-3	77*	87*	36	-6
CS(=O)(=O)c1ccc(C(=O)OCC(=O)N2CCOCC2)cc1[N+](=O)[O-]	10	43	3	40	-6	-7
COc1ccc(-n2c(=S)[nH]c3cc(C(=O)NCc4ccco4)ccc3c2=O)cc1OC	-12	-2	9	4	-2	1
CC1(C)Cc2nc3oc4c(=O)n(CC(=O)Nc5ccccc5)cnc4c3cc2CO1	-9	-6	-19	-3	-25	4
O=C(O)CSc1cc(NS(=O)(=O)c2cccc([N+](=O)[O-])c2)c2ccccc2c1O	?	72*	62*	91*	-6	-7
COc1ccc(Br)c(Cn2c(C)c(C(=O)NCc3ccccc3C(F)(F)F)sc2=O)c1	2	20	69*	13	4	-13
COc1ccc([Si](C)(C)[C@@H]2[C@@H](CCn3cc([C@H](O)c4ccccc4)nn3)O[C@]3(C(=O)N(C)c4ccccc43)[C@H]2C)cc1	.	.	.	.	-2	.
CCCc1cn(CC[C@H]2CC[C@H](NC(=O)C3CCCC3)[C@H](CO)O2)nn1	1	.	.	.	7	.
CC(=O)C1(O)CCC2C3CC(C)C4=CC(=O)C=CC4(C)C3(F)C(O)CC21C (stereo unspecified)	-6	71*	12	-6	-19	36
Cn1ccc2c(-c3cccc(C=O)c3)cc3c(c21)C1CCC3C1 (stereo unspecified)	.	19	65*	48	-7	-2
Clc1ccc(-c2nc3nc4ccccc4nc3n2Cc2ccco2)cc1	.	-2	-5	59*	.	8
CC(=O)OCC(=O)C1(O)CCC2C3CCC4=CC(=O)C=CC4(C)C3C(O)CC21C (stereo unspecified)	6	75*	14	12	5	31
C[C@H](CO)N1C[C@H](C)[C@H](CN(C)S(=O)(=O)c2ccccc2F)Oc2ncc(C#Cc3cccnc3)cc2C1=O	13	.	.	.	10	.

Compound activity as filed in PubChem.
